Hits are enriched below; roughly 11% of the tested compounds scored in any of these assays.
SW480 rerep = inducers of DNA re-replication in SW480 colon cancer cells; SW480 DNA re-replication, Hoechst DNA content imaging, 48 h; Potency, µM (top dose mostly 46.1 µM), actives largely listed as activators; actives 1.8% (n = 340,000); AID 624297; also: nearly all actives have a fitted effect of over 55% in size
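Readout is total intensity of Hoechst-stained nuclei, excited at 405 nm and collected at 500-530 nm. Compound treatment lasted 48 hr at 37 C in 5% CO2 before staining.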
MCF10A rereplic = DNA re-replication induction in MCF 10a cells. MCF 10A DNA re-replication, Hoechst nuclear intensity, 48 h. Potency, µM (series often up to 46.1 µM), actives largely listed as activators. actives 2.9% (n = 350,000). AID 624296; also: nearly all actives have a fitted effect of over 50% in size
IL-1B inflam inh = inflammasome signaling inhibition, IL-1 beta readout; THP-1 LPS/ATP IL-1B secretion, AlphaLISA, 16 h; hits give low values; activity change, % at 57.5 µM; actives 4.7% (n = 360,000); AID 743279; in the data active = activity change below about -50%; inconclusive = mostly about -30% to -49%
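Secreted IL-1B measured by AlphaLISA bead assay after 16 h compound exposure of THP-1 cells; compounds (final up to 57.5 uM) added 1 h before LPS (250 ng/mL) and ATP (1.25 mM) stimulation; lower signal means less secretion.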
RORg inh = ROR gamma (mouse) transcription inhibition; Potency, µM (series often up to 53.6 µM), hits mostly inhibitors; P51450; Drosophila S2 Gal4-RORgamma UAS-luciferase reporter, 20 h; actives 5.4% (n = 310,000); also: nearly all actives have a fitted effect of over 60% in size
Target sequence (P51450 whole entry, looked up, the tested form may be a part): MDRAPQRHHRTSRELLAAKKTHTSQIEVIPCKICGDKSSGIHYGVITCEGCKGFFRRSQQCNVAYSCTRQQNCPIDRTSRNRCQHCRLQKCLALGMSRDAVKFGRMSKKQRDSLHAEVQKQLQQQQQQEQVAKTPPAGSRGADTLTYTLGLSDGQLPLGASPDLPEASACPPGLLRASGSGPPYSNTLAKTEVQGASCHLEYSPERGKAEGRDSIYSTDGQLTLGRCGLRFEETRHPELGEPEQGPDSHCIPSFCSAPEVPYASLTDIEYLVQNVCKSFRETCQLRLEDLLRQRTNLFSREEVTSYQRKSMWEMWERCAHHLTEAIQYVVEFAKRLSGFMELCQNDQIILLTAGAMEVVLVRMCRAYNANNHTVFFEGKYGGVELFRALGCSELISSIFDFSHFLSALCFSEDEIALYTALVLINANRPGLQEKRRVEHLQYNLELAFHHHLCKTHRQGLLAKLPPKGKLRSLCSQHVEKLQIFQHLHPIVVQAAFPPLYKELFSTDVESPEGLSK
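Read-out: Photinus luciferase luminescence; inhibitors lower reporter signal. Insect Schneider cells with Gal4-ROR gamma fusion under metallothionein promoter, UAS reporter; 700 uM final copper sulfate induction, 20 hr, ambient temperature.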
Gal4-VP16 FLuc = counter-screen for ROR gamma inhibitors: Gal4-VP16 reporter; Potency, µM (doses to about 53.6 µM), actives largely listed as inhibitors; actives 3.5% (n = 310,000); Drosophila S2 Gal4-VP16 UAS-luciferase, luminescence, 20 h;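 also: Gal4-VP16 expression switched on by copper sulfate through the metallothionein promoter; nearly all actives have a fitted effect of over 50% in size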
Numbers stand for hits; - = inactive; ? = inconclusive; . = no result given; ! = not confirmed by another sample; [ ] = remark or other dose. Unless noted, calls follow the shape of the dose curve; as a rule, active = well fitted curve in the direction sought with a large enough effect; inconclusive = small, poorly fitted or top-dose-only effect, or another doubt; inactive = no such curve, though single readings can be large; an effect the other way counts as inactive or inconclusive.

SMILES | SW480 rerep | MCF10A rereplic | IL-1B inflam inh | RORg inh | Gal4-VP16 FLuc
COc1ccc(C#CC2C=CC(OC(C)=O)C(COC(C)=O)O2)cc1 (stereo not given) | . | . | . | -[10 µM] | -[10 µM]
COc1ncc2nc(-c3ccc(F)cc3)c(=O)n(Cc3ccc(F)cc3)c2n1 | . | . | . | - | -
O=C(O)c1ccc(-c2nc(-c3ccccc3)c(-c3cccs3)[nH]2)cc1 | - | - | - | - | -
N#CC1=C(N)c2ccccc2CC12CCCCC2 | - | - | -52.4 | - | -
CCOc1ccc(-c2n[nH]c(C)c2Oc2ccc(OC)cc2)c(O)c1 | -[9.22 µM] | ? | - | 2.24µM | 5.01µM
CCc1noc(C)c1C(=O)NNC(=O)COc1cc(C)ccc1C | - | - | - | . | .
NNc1ccc(Cc2ccc(Cl)cc2Cl)nn1 | ? | - | - | 3.55µM | ?
C/C=C(\C)CN1CCC(n2nccc2NC(=O)CCOc2ccccc2)CC1 | 18µM | - | - | - | -
N#CC(=C1NC(=O)c2ccccc21)c1nc2ccccc2n1CCO | . | . | -74.0 | . | .
Cc1cccc(NC(=O)COC(=O)C2COc3ccccc3O2)c1C (stereo not given) | - | - | - | . | .
O=C(NCC(=O)N1CCCC(C(F)(F)F)C1)c1ccc(Oc2ccccc2)cc1 (stereo not given) | - | - | - | 8.9µM | 13µM
CCc1cc(CNC(=O)c2ccc(OC3CCN(CCc4ccccc4)CC3)cc2)on1 | ? | - | - | - | -
CC(=O)[C@]1(O)CCC2C3CCC4=CC(=O)CC[C@@]4(C)C3CC[C@]21C (stereo not given in full) | . | . | . | - | -
CC(C)Nc1nc(-c2cccnc2)nc(-c2ccccc2)c1C#N | - | - | - | - | -
O=c1c(-c2ccc(O)cc2)coc2cc(O[C@@H]3O[C@H](CO)[C@H](O)[C@H](O)[C@H]3O)ccc12 | . | . | . | - | -
COc1ccc(C2=NN(C(N)=S)C(c3ccccc3)C2)cc1 (stereo not given) | ? | - | - | - | ?
O=C(/C=C/c1ccc(S(=O)(=O)N2CCOCC2)cc1)NC(=S)Nc1ccc(N2CCOCC2)cc1 | - | - | -76.5 | 5.62µM | -
CN(CCCNC(=O)CCC(=O)N1CCOc2ccccc21)Cc1ccccc1 | - | - | - | - | -
CCCNc1nc(C#N)nc(Nc2ccccc2)n1 | . | . | . | . | -
Cc1ccc(C)c(NC2=NS(=O)(=O)c3ccccc32)c1 | - | - | - | - | -
CC(C)c1ccc(N=C2NN=C(c3cccs3)CS2)cc1 | ? | - | - | 12.6µM | ?
CCN(CC)c1nc(NN)nc(Nc2ccc(C)c(Cl)c2)n1 | ? | ? | -76 | . | .
CCN(CC)S(=O)(=O)c1ccc(N/N=C(\C)c2ccc(OC)cc2O)nc1 | ? | - | - | 0.71µM | 2.5µM
CC(C)c1ccc(NC(=O)C2C3C=CC4(O3)C2C(=O)N(CCCN2CCOCC2)C4C(=O)NC2CCCCC2)cc1 (stereo not given) | - | - | - | - | -
COc1ccc(-c2csc(NC(=O)CSc3nnc(Nc4ccccc4C)s3)n2)cc1 | 5.8µM | ? | - | - | -
SMILES | SW480 rerep | MCF10A rereplic | IL-1B inflam inh | RORg inh | Gal4-VP16 FLuc
Cc1ccc(S(=O)(=O)NC(=NC(C)C)c2ccccc2)cc1 | ? | 0.52µM | - | - | -
COc1cc(OC)cc(C(=O)NNC(=O)CNC(=O)c2cccs2)c1 | - | - | - | . | .
CCc1ccc2oc(-c3cccc(N)c3)nc2c1 | - | ? | - | 10µM | 14.1µM
CCOC(=O)C1=C(C)C(c2cccc(Oc3ccccc3)c2)NC(=S)N1 (stereo not given) | - | ? | -74 | 7.1µM | 18µM
COc1ccccc1CNc1ncnc2ccc(-c3ccoc3)cc12 | . | . | . | - | -
CC(C)N=C1NN=C(c2ccc(Cl)c(Cl)c2)CS1 | ? | ? | -73.8 | 10µM | ?
Cc1ccc(C)c(C(=O)N(Cc2nc(-c3ccc(Cl)cc3)no2)C(C)C)c1 | - | 23.1µM | - | - | -
COC(=O)c1ccccc1N/C=C1\CCc2c(c(C)nn2-c2ccccn2)C1=O | - | 8.2µM | - | - | -
CCC(=O)NC(c1cc(Cl)c2cccnc2c1O)C(C)C (stereo not given) | 0.23µM | - | . | . | .
O=C(CSc1cccc[n+]1[O-])c1cc(Cl)ccc1Cl | ? | - | - | 11µM | ?
COC(=O)C1=C(C)NC(=O)NC1c1ccc(-c2ccc(F)cc2)o1 (stereo not given) | - | - | - | - | -
O=C(NCCN1C(=O)S/C(=C\c2ccc(OC(F)F)cc2)C1=O)C1=COCCO1 | 21µM | 18µM | - | . | .
Cc1ccc(/C=C2/SC(=S)N(CCCC(=O)Nc3cc([N+](=O)[O-])ccc3O)C2=O)cc1 | ? | - | - | 7.9µM | ?
C/C(CCc1ccc2c(c1)OCO2)=N\N=C(/N)SC1CC(=O)N(c2ccc(Cl)cc2)C1=O (stereo not given) | - | - | - | 8.9µM | ?
CC[C@H]1C2=C3C(CC[C@H]4C(OC)OC[C@](C)([C@@H]34)N(C(=O)OC(C)(C)C)C2)C(CO)C1CO (stereo not given in full) | . | . | . | - | -
O=C(/C=C/Nc1ccc(Br)cc1F)c1ccco1 | - | -[9.22 µM] | - | 7.08µM | 7.94µM
CCCC[C@@H]1C[C@H]1C(NC(=O)c1ccccc1)c1ccc(C(F)(F)F)cc1 (stereo not given in full) | . | . | . | 16µM | ?
COc1ccc(C)c2sc(N(CCN(C)C)C(=O)/C=C/c3cccs3)nc12 | - | - | -70.8 | - | ?
COc1cccc(C2C=C(c3cccs3)Nc3ncnn32)c1OC (stereo not given) | - | - | - | 11µM | ?
O=c1c(-c2ccc(Cl)cc2)nc2cnc(N3CCOCC3)nc2n1Cc1ccc(F)cc1 | . | . | . | - | -
CCOC(=O)c1c(C)[nH]c(C(=O)OCC(=O)Nc2sc(C(=O)N(C)C)c(C)c2C(=O)OCC)c1C | - | - | -51.3 | . | .
COCCNC(=S)Nc1ccc(Cl)c(Cl)c1 | - | - | - | 10µM | ?
O=C(CSc1cccc2cccnc12)N1CCCC1 | ? | 12µM | -116 | -[0.365 µM] | .
Cc1ccc(Cl)cc1N1CCN(C(=O)c2cc3c(=O)[nH]c4ccccc4c3n2C)CC1 | - | 18.4µM! | - | - | -
COc1cc(C(=O)NCCCCc2ccccc2)cc(OC)c1OC | - | - | - | - | -
O=c1c(-c2ccc(Cl)cc2)nc2cnc(N3CCNCC3)nc2n1CCc1ccccc1 | . | . | . | - | -
COc1ccc(C2C=C(c3ccc(Br)s3)Nc3ncnn32)cc1OC (stereo not given) | . | . | . | - | -[0.365 µM]
CCOC(=O)c1ccc(CN2C(=O)c3ccccc3S2(=O)=O)cc1 | - | - | - | - | -
CCOc1cc2[nH]c(=S)n(Cc3ccc(C)o3)c(=O)c2cc1OCC | ? | ? | - | 7.08µM | 11.2µM
CCCCN(CC)CCCNC(=O)c1cn(CC)c2ccc(S(=O)(=O)N3CCc4ccccc4C3)cc2c1=O | ? | - | . | - | -
